Compounds without any hit were thinned out: in the full panel of roughly 83,000, 20% have a hit.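 Values shown are percent growth following 48 h exposure of cells in 96-well plates to a single concentration of compound; below 10 was considered active.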 A number with no mark means an inactive call. Active and inactive are the calls of the source.

This is an account of results in PubChem BioAssay (NCI).

What all share (assay): NCI-60 one-dose screen, 48 h (100 = growth as untreated, 0 = no growth, -100 = all killed)
Details in all cases: 10 µM unless noted

The test system of assay [1] is HCT-15 colon.
Assay [2] deals with HT29 colon.
In assay [3] the test system is SNB-75 CNS.
Assay [4] relates to SNB-19 CNS.
For assay [5], the system named is U251 CNS.
Assay [6] concerns PC-3 prostate.
The test system of assay [7] is SK-MEL-5 melanoma.
Assay [8] relates to UACC-62 melanoma.
Assay [9] deals with LOX IMVI melanoma.
Assay [10] relates to SK-MEL-28 melanoma.

On to `O=C1c2ccccc2C(=O)c2c1oc1c2c(=O)[nH]c2ccccc21`, for which the growth in [1] is 44.7%; in [2], 103%; in assay [3], 113%; in assay [4] it was 104%; in assay [5], 79%; in [6], 65.5%. In addition, the growth in assay [7] was 79.7%; in assay [8], 88.7%; in assay [9], 56.1%; in assay [10], 112%.
`Nc1ccc2c(c1)C(=O)C(=O)c1c-2nc2ccccn12`: the growth was -29.8% (active) in assay [1]; 76.1% in assay [2]; 37.5% in [3]; 9.2% (active) in assay [4]; 9.14% (active) in assay [5]; 24% in [6]. In addition, the growth is -99.8% (active) in assay [7], -85.3% (active) in assay [8], -12.7% (active) in assay [9] and -28.9% (active) in [10].
Consider `C#C[C@@]1(O)[C@@H](CO)O[C@@H](n2cc(Cl)c3c(N)ncnc32)[C@@H]1O`, for which the growth in assay [1] was 1.65% (active); in assay [2], 5.79% (active); in assay [3], -42.4% (active); in [4], 2.86% (active); in [5], -6.87% (active); in [6], -17.3% (active). Further, the growth in [7] was -61% (active); in [8] it was -54.2% (active); in [9], -72.5% (active); in assay [10], 42.6%.
As to `COc1ccc(OCC(=O)OC(C)C)cc1`, the growth was 98.4% in [1]; 101% in assay [2]; 85% in assay [3]; 99.2% in assay [4]; 104% in assay [5]; 103% in [6]. For the same compound, the growth in assay [7] is 96.4%; in [8], 96.6%; in assay [9], 87.2%; in assay [10], 102%.
On to `C=C1C(=O)O[C@H]2[C@H]1CC/C(COC(=O)c1cccnc1N)=C\CC[C@@]1(C)O[C@@H]21`, for which the growth was 0.999% (active) in assay [1]; -10.4% (active) in assay [2]; 66% in [3]; 25.7% in assay [4]; 28.8% in assay [5]; 24.8% in [6]. Further, the growth is 15.3% in [7], 33% in assay [8], 7.48% (active) in [9] and 19.6% in [10].
Consider `CC(=O)Oc1c2c(nc3c1c1ccccc1n3Cc1ccccc1)-c1ccccc1C2`, for which the growth in assay [1] is 84.9%; in [2], 75.4%; in assay [3], 75.7%; in [4], 96.7%; in assay [5], 78.7%; in assay [6], 71.8%. Further, the growth is 83.7% in [7], 70.2% in assay [8], 88.1% in assay [9] and 100% in assay [10].
`COc1ccc(-c2nc(C#N)c(NCC(c3ccc(Cl)cc3)N3CCCCC3)o2)cc1` (stereo not given): the growth in [1] is 69.4%; in assay [2], 85.6%; in assay [3], 91%; in assay [4], 113%; in assay [5], 96%; in assay [6], 75.3%. Also, the growth in assay [7] is 93.2%; in [8] it was 90.4%; in assay [9], 93.8%; in [10], 94.3%.
Take `COc1ccc2nc3c(n2c1)C(=O)C(=O)c1ccccc1-3`: the growth in assay [1] was -60.2% (active); in assay [2], 64%; in assay [3], -54.4% (active); in assay [4], -30.9% (active); in assay [5], -59.4% (active); in assay [6], 22.3%. The growth in assay [7] is -99.5% (active); in assay [8], -91.1% (active); in [9], -68.4% (active); in assay [10], -83.2% (active).
For `CC(=O)OCC1SC(OC(C)=O)C(NC(=O)/C=C/CCl)C(OC(C)=O)C1OC(C)=O` (stereo not given), the growth was 100% in [1]; 102% in assay [2]; 93.8% in [3]; 111% in assay [4]; 90.6% in assay [5]; 86.8% in assay [6]. In addition, the growth in assay [7] is 87.7%; in assay [8], 98%; in assay [9], 93.4%; in [10] it was 112%.
Consider `CN(C)C1=NCCN1`, for which the growth in [1] was 108%; in assay [2], 88.3%; in [3], 75.8%; in assay [4], 111%; in assay [5] it was 96.9%; in assay [6] it was 80%. Besides, the growth in [7] was 103%; in assay [8] it was 102%; in assay [9], 99.2%; in assay [10], 113%.
`CCN(CC)CC#CCOC(=O)[C@]1(C)CCC[C@]2(C)[C@H]3C[C@H]4C(C(C)C)=C[C@]3(CC[C@H]21)[C@@H]1C(=O)CCC(=O)[C@@H]14`: the growth in [1] was 42.7%; in [2] it was 5.05% (active); in [3], 55.4%; in assay [4], 70.4%; in assay [5], 38.3%; in assay [6] it was 25%. Also, the growth in assay [7] is 58.8%; in assay [8] it was 70.5%; in [9], 38.7%; in assay [10], 66.2%.
Regarding `O=C1c2ccccc2C(=O)c2c1oc1c2c(=O)[nH]c2ccc(Cl)cc21`, the growth in assay [1] was -31.1% (active); in assay [2], 66.4%; in assay [3] it was -9.01% (active); in assay [4] it was 7.11% (active); in assay [5], -77.5% (active); in [6] it was -33.3% (active). In addition, the growth in [7] is 12.3%; in assay [8], 75.1%; in assay [9], 11.1%; in assay [10], -11.8% (active).
Turning to `Cc1cc(O)cc(O)c1N=NC1=NCCS1`, the growth in [1] is 102%; in assay [2], 95.7%; in assay [3], 81.7%; in [4] it was 107%; in assay [5] it was 105%; in [6] it was 107%. Also, the growth was 111% in [7], 99.5% in assay [8], 97.2% in assay [9] and 98.5% in [10].
With `COc1ccc(-c2cc(-c3nnc(SCC(=O)Nc4ccc(C(C)=O)cc4)o3)c3ccccc3n2)cc1`, the growth in assay [1] was 23.3%; in assay [2] it was 38.9%; in assay [3] it was -5.55% (active); in assay [4], 13.8%; in [5], -68.6% (active); in [6] it was 6.81% (active). The growth is 5.12% (active) in assay [7], 25.8% in [8], 4.15% (active) in [9] and 42.7% in assay [10].
As for `CCSc1nc(Cl)c(C#N)c(-c2ccc(F)cc2)n1`, the growth in assay [1] is 88.1%; in [2], 92.6%; in assay [3], 80.3%; in assay [4], 92.7%; in assay [5] it was 91.6%; in assay [6], 98.9%. In addition, the growth in [7] is 97.1%; in assay [8] it was 93.4%; in assay [9] it was 87.1%; in assay [10] it was 101%.
Turning to `Cc1cccc(C)c1Nc1nnc(-c2ccc(F)cc2)o1`, the growth is 110% in assay [1]; 111% in assay [2]; 80.2% in [3]; 104% in [4]; 104% in assay [5]; 98.6% in assay [6]. Also, the growth is 98.9% in assay [7], 103% in assay [8], 95.1% in assay [9] and 100% in assay [10].
For `Sc1cccc2cccnc12`, the growth was 30.1% in assay [1]; 15.8% in [2]; 52.8% in assay [3]; 42.7% in assay [4]; 23.2% in [5]; 43.7% in assay [6]. The growth in assay [7] was -10.9% (active); in [8], -3.89% (active); in assay [9] it was 7.92% (active); in [10], 36.3%.
Turning to `CCOC(=O)/C=C1\SC(=Nc2ccc(C#N)cc2)N(CCN2C(=O)/C(=C/C(=O)OCC)SC2=Nc2ccc(C#N)cc2)C1=O`, the growth in assay [1] was 2.58% (active); in assay [2], 15.7%; in assay [3], 53.6%; in assay [4], 28.2%; in assay [5], -7.96% (active); in assay [6], 39.6%. Also, the growth in assay [7] was 58.8%; in assay [8] it was 33.6%; in assay [9] it was 0.0355% (active); in assay [10], 97%.
Turning to `O=c1[nH]c2ccccc2cc1-c1nc2ccc(Cl)cc2[nH]1`, the growth in assay [1] is 23.5%; in assay [2] it was 53.1%; in assay [3] it was 45.1%; in assay [4] it was 75.5%; in [5] it was 49.5%; in assay [6], 26%. Moreover, the growth in assay [7] was 42.5%; in assay [8] it was 43%; in [9], 42.4%; in [10], 72.4%.
Regarding `COc1ccc(-n2nc(C(=O)NCC(=O)O)nc2-c2ccccc2)cc1`, the growth in assay [1] is 113%; in assay [2] it was 98.7%; in assay [3] it was 103%; in assay [4] it was 100%; in assay [5], 107%; in [6] it was 103%. For the same compound, the growth is 100% in assay [7], 102% in [8], 94.1% in [9] and 108% in [10].
For the compound `COc1cc2c(cc1OC)C(Sc1ccc(Cl)cc1)c1c(nc(N)c(C#N)c1N)O2` (stereo not given), the growth in assay [1] is -66.2% (active); in [2], -61.9% (active); in [3], -17.4% (active); in assay [4] it was 22.1%; in assay [5] it was -62.5% (active); in assay [6], 5.11% (active). Moreover, the growth was 12.5% in [7], -23.8% (active) in assay [8], -88.9% (active) in assay [9] and -3.09% (active) in [10].
On to `O=c1c2ccccc2n(CC(O)CN2CCCC2)c2c(Br)cccc12` (stereo not given), for which the growth in assay [1] was 103%; in assay [2] it was 103%; in [3], 79%; in [4], 84.7%; in [5], 98.8%; in assay [6] it was 95.9%. Moreover, the growth is 96.8% in assay [7], 119% in [8], 96.6% in assay [9] and 96.9% in assay [10].
Regarding `COc1cc(C2=NN(C(C)=O)C(c3cccc(Nc4ccnc5cc(C(F)(F)F)ccc45)c3)C2)cc(OC)c1OC` (stereo not given), the growth in assay [1] was 39.9%; in [2] it was 22.1%; in [3] it was 76.1%; in assay [4], 60.9%; in assay [5] it was 58.7%; in assay [6], 25%. The growth in assay [7] was 27.8%; in assay [8], 69%; in [9], 53.2%; in assay [10], 66.5%.
Consider `Cc1ccn2c3c(c(C(=O)O)c2c1)C(=O)c1ccccc1C3=O`, for which the growth is 58.8% in assay [1]; 39.5% in assay [2]; 87.8% in assay [3]; 50.4% in assay [4]; 74.9% in [5]; 84.8% in [6]. In addition, the growth was -98.9% (active) in assay [7], 0.126% (active) in assay [8], 48.9% in assay [9] and 46% in [10].
On to `Fc1ccc(N/N=C/c2ccc(-n3cccn3)cc2)cc1`, for which the growth in assay [1] was 83%; in assay [2] it was 93.5%; in assay [3], 99.4%; in assay [4], 110%; in assay [5] it was 103%; in [6] it was 85.8%. Moreover, the growth in [7] is 107%; in [8], 74.9%; in [9], 83.8%; in assay [10], 112%.
With `COC(=O)/C=C1\SC(=Nc2cccc(Cl)c2)N(CCc2c[nH]c3ccccc23)C1=O`, the growth is 29% in assay [1]; 8.6% (active) in assay [2]; 84.5% in assay [3]; 54.4% in assay [4]; 41.1% in assay [5]; 31.8% in assay [6]. The growth is 63.3% in assay [7], 18.3% in assay [8], 5.31% (active) in assay [9] and 64.8% in assay [10].
For `Cc1cc(C)n(-c2nc(-c3cccs3)c(C#N)c(=O)[nH]2)n1`, the growth in assay [1] was 71.1%; in assay [2] it was 100%; in assay [3] it was 89.2%; in assay [4] it was 96.3%; in assay [5], 90.8%; in assay [6], 94.2%. The growth in [7] is 102%; in assay [8], 94.8%; in assay [9] it was 84.7%; in assay [10], 99.8%.
